Results from PubChem BioAssay AID588358 (NMMLSC, 2011).
Among all 310,000 compounds or so, about 1,500 (0.48%) were called active. This is one part of a sample in which actives are shown more often than they occur.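 How the source made its calls: active means binding more than 3 SD below its plate's average and above zero; inconclusive means below that plate limit but binding exactly zero; inactive means the rest.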

molecular target: Desmoglein-3 (Homo sapiens) (UniProt P32926); experiment: inhibitors of pemphigus antibody binding to DSG3, primary screen, biochemical, bead-based, flow cytometry, scFv-GFP (AID 588358); conditions: DSG3-coupled beads, scFv-anti-DSG3-GFP binding, at 10 µM, hits give low values;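 further: hits lower antibody fragment binding to DSG3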
Sequence (P32926 whole entry, looked up, the tested form may be a part): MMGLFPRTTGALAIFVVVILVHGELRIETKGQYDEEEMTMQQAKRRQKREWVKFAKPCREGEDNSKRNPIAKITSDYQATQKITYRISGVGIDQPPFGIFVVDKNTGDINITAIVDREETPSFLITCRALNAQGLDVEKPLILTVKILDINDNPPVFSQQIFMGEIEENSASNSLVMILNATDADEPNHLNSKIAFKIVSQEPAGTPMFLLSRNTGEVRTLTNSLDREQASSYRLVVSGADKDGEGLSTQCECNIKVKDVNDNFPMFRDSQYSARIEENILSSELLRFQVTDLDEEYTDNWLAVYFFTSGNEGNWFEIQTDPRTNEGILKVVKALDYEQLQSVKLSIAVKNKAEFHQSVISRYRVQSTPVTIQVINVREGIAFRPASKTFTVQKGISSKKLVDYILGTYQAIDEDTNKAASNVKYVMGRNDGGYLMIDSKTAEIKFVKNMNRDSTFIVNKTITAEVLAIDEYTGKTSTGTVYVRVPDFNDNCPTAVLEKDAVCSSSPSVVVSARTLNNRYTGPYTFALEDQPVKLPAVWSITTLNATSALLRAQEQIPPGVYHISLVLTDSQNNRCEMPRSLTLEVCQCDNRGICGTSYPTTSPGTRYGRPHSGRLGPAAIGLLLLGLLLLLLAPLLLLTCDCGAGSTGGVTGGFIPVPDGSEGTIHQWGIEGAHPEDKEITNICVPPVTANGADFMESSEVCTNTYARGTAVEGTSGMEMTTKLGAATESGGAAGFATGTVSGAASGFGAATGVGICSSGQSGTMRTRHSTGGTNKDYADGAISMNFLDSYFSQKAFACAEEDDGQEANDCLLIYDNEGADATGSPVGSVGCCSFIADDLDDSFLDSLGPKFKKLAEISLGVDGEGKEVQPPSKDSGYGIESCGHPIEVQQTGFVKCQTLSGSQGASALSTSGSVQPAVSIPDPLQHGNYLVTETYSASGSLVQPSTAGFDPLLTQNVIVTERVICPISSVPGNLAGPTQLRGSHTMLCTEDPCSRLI

SMILES	binding (percent of control)
COc1ccc(CCNC(=O)CN(c2ccccc2)S(=O)(=O)c2ccccc2)cc1	97.8% (inactive)
CNC(=O)C1CN(C(=O)c2cccc(S(=O)(=O)N3CCc4ccccc43)c2)c2ccccc2O1 (stereo not drawn)	103% (inactive)
CC(C)c1ccc(NC(=O)C2CCCN(S(=O)(=O)c3cccnc3)C2)cc1 (stereo not drawn)	-3.9% (active)
C[C@H]1Cn2cnc(C(=O)N[C@@H](Cc3c[nH]c4ccccc34)C(=O)OC(C)(C)C)c2C(=O)N1	98.2% (inactive)
COc1ccc(NC(=O)CSc2nnnn2-c2cccc(OC)c2)cc1	92.2% (inactive)
COCCCN1C(=O)C(CC(=O)NCc2cccs2)CC(C(=O)N2CCOCC2)=C1C (stereo not drawn)	99.9% (inactive)
Cc1ccc(S(=O)(=O)/N=C2\C=C(NS(=O)(=O)c3ccc(C)cc3)C(=O)c3ccccc32)cc1	97.2% (inactive)
O=C(Cn1nnc(-c2ccccc2)n1)NC(=O)NC1CCCC1	102% (inactive)
COCOCCn1cc(CN2CCS(=O)(=O)N(Cc3ccc(-c4ccc(OC)cc4)cc3)C(CC(C)C)C2=O)nn1 (stereo not drawn)	103% (inactive)
COc1ccc(S(=O)(=O)N2CCCC(C(=O)Nc3ccc(NC(=O)c4ccccn4)cc3)C2)cc1 (stereo not drawn)	101% (inactive)
CC1C(=O)N(Cc2cn(CC3CCCCC3)nn2)CCS(=O)(=O)N1Cc1ccc(-c2cccc(N(C)C)c2)cc1 (stereo not drawn)	101% (inactive)
COc1ccc(-n2ncc3c(SCC(=O)NNC(C)=O)ncnc32)cc1	102% (inactive)
CCOc1ccccc1Nc1ccc2nonc2c1[N+](=O)[O-]	96.1% (inactive)
O=C(CN1C(=O)c2ccc([N+](=O)[O-])cc2C1=O)Nc1nnc(C2CC2)s1	66.2% (active)
CCC(=C/c1sc2ccc3ccccc3c2[n+]1C)/C=C1\Sc2ccc3ccccc3c2N1C	75% (active)
COCOCCn1cc(CN2CCS(=O)(=O)N(Cc3ccc(-c4cccc(N(C)C)c4)cc3)C(CC(C)C)C2=O)nn1 (stereo not drawn)	101% (inactive)
CC(C)n1ncc2c(C(=O)N3CCN(Cc4cccs4)CC3)cc(C3CC3)nc21	101% (inactive)
Cc1cc(Nc2ccc(C)c(C)c2)n2ncnc2n1	95% (inactive)
CCOc1ccc(NC(=O)NNC(=O)c2ccc(Cl)cc2Cl)cc1	103% (inactive)
CCOC(=O)c1cnn2c(SC)ncnc12	105% (inactive)
O=S(=O)(c1ccccc1)c1nc(-c2ccccc2F)oc1NCc1cccnc1	91.8% (active)
C=CC1=C(C(=O)O)N2C(=O)[C@@H](NC(=O)/C(=N\OCC(=O)O)c3csc(N)n3)[C@H]2SC1	71% (active)
O=C(c1ccco1)N1CCN(Cc2cccc(C(F)(F)F)c2)CC1	107% (inactive)

SMILES	binding (percent of control)
O=[N+]([O-])c1ccc(C(S(=O)(=O)Cc2ccccc2)S(=O)(=O)Cc2ccccc2)cc1	100% (inactive)
CC1=C(C(=O)Nc2cccc(C(=O)NCC(C)c3ccccc3)c2)SCCO1 (stereo not drawn)	106% (inactive)
O=C(C1=C(O)C(=O)N(Cc2ccccc2)C1c1cccnc1)c1ccco1 (stereo not drawn)	64.8% (active)
CCOC(=O)c1c(CN2CCOCC2)n(-c2ccccc2)c2ccc(O)cc12	107% (inactive)
COc1ccc(NC(=O)COC(=O)C2COc3ccccc3O2)cc1 (stereo not drawn)	100% (inactive)
C[C@@H]1CN([C@@H](C)CO)C(=O)c2cc(Br)cnc2O[C@H]1CN(C)Cc1ccc(-c2ccccc2)cc1	101% (inactive)
S=c1[nH]nc(-c2cc(-c3ccccc3)n[nH]2)n1/N=C/c1c2ccccc2cc2ccccc12	82.6% (active)
CN(C)S(=O)(=O)c1cccc(-c2nn(-c3ccccc3)cc2/C=C2\SC(=S)N(CC(=O)O)C2=O)c1	34.1% (active)
COc1cc2c(=O)n(C)c3ccccc3c2cc1OC	103% (inactive)
O=C(NNC(=O)c1cccnc1)Nc1ccccc1	103% (inactive)
Cc1ccc(NC(=O)CN(C)Cc2ccc(F)cc2)c([N+](=O)[O-])c1	93.5% (inactive)
COc1ccc(CCNC(=O)c2cnc(Cl)c(Cl)c2)cc1	97.2% (inactive)
O=[N+]([O-])c1c(NCCO)cc(Sc2nc3ccccc3s2)c2nonc12	83.3% (active)
C=CCN(CC=C)S(=O)(=O)c1ccc(C(=O)Nc2sc3c(c2C(N)=O)CCCCC3)cc1	110% (inactive)
COc1cc(C(=O)N2CCOC23CCN(Cc2ccccc2)CC3)cc(OC)c1OC	108% (inactive)
CCOC(=O)CNc1nc(Cl)nc(Nc2ccccc2)n1	90.6% (inactive)
Cc1ccc(NC(=O)CN2CCc3ccccc3C2)cc1	95.1% (inactive)
CCC(=O)Nc1ccc(C(=O)NNC(=O)c2ccc(Cl)cc2)cc1	103% (inactive)
Cc1cccc(C(=O)OCC(=O)Nc2sccc2C(N)=O)c1C	104% (inactive)
CN(CCOc1ccccc1)C(=O)c1cc(-c2ccco2)nc2ccccc12	105% (inactive)
COc1ccc(OC)c(C(=O)NC2CCCc3c2cnn3-c2cc(C)cc(C)c2)c1 (stereo not drawn)	96.8% (inactive)
O=C(N/N=C/c1cccnc1)c1cc2ccccc2cc1O	97.3% (active)
Cc1ccc(C=O)c([B-](F)(F)F)c1	103% (inactive)

SMILES	binding (percent of control)
O=C(NC(Cc1ccccc1)C(=O)N1CCCC(C(F)(F)F)C1)c1ccccc1 (stereo not drawn)	93.4% (inactive)
CCc1c(N=O)c(-c2ccccc2)n(O)[n+]1[O-]	95.9% (inactive)
Cc1ccc(-c2nn(-c3ccccc3)cc2/C=C2\SC(=S)N(CCCCCC(=O)O)C2=O)o1	93.2% (inactive)
C/C(=N\NC(=S)Nc1ccc(C)cc1)c1cc2ccccc2o1	83.6% (active)
COc1ccc(NC(=O)CS(=O)(=O)c2ccccc2)cc1	103% (inactive)
O=C(N/N=C\c1cccnc1)c1cc(-c2ccccc2)nc2c(Cl)cccc12	111% (inactive)
C=CCn1nc(C(=O)OCC)cc1-c1sc(NC(=O)c2ccccc2)nc1C	102% (inactive)
COC(=O)c1ccc(CNC(=O)C2CCC(=O)N(Cc3cccc(F)c3)C2)cc1 (stereo not drawn)	97% (inactive)
CC(C)CCC(=O)Nc1cc(S(=O)(=O)N2CCOCC2)ccc1N1CCCC1	104% (inactive)
Cc1ccc(NC(=O)CN2CCc3ccccc3C2)cc1C	120% (inactive)
Cc1cccc(NC(=O)c2sc3nc(N4CCOCC4)c4c(c3c2N)CCCC4)c1	94.3% (inactive)
CC(C)(C)C(=O)OCc1nc(-c2ccc(O)c(O)c2)cs1	103% (inactive)
COc1cccc(NC(=O)[C@H](Cc2c[nH]c3ccccc23)NC(=O)[C@@H]2Cc3ccccc3CN2)c1	63.9% (active)
CCN1CCN(CCNC(=O)c2ccc3c(c2)NC(=O)/C(=C\c2cccc(Cl)c2)S3)CC1	106% (inactive)
COC(=O)c1ccc(/C=N/NC(=O)C(=O)N2CCCCCC2)cc1	102% (inactive)
CNS(=O)(=O)c1ccc(NC(=O)Nc2ccc3c(c2)OCO3)cc1	66.6% (active)
Cn1ncc([N+](=O)[O-])c1C(=O)Nc1cc(Cl)ccc1Cl	102% (inactive)
CCOc1ccc(Cn2nnc(C(=O)Nc3ccc(OC)cc3OC)c2N)cc1	81.7% (active)
C=CCn1c(C)cc(C2=NNC(=NCC)SC2)c1C	80.2% (inactive)
Cc1cccc2c1cnn2C(=O)CCC(=O)NC1CCCCC1	102% (inactive)
CSc1ncc(Cl)c(C(=O)Nc2cc(C)ccc2C)n1	95% (inactive)
CCC(Oc1ccccc1)C(=O)OCC(=O)Nc1c(C)nn(-c2ccccc2)c1C (stereo not drawn)	106% (inactive)
